In the library only some 19% were active in any assay of this set; here they are far more common.
KB-3-1 tox: KB-3-1 parental cell cytotoxicity | KB-3-1 viability, CellTiter-Glo ATP luminescence, 72 h | Potency, µM (doses to about 46.1 µM), most hits filed as cytotoxic | actives 1.4% (n = 400,000); note: nearly all actives have a fitted effect of over 60% in size
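Using CellTiter-Glo luminescence, growth of non-resistant KB-3-1 adenocarcinoma cells is assessed 72 h after pin-tool compound addition at 37 °C. Normalized responses across the concentration series yield fitted curves.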
HT1080NT lethal: kills 2HG-producing HT-1080-NT fibrosarcoma cells; HT-1080-NT fibrosarcoma viability, CellTiter-Glo ATP luminescence, 48 h; actives 1.6% (n = 360,000); Potency, µM (highest dose often 46.1 µM), without a hit: at the highest dose activity, negative = less viability, hits mostly cytotoxic;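 note: NT is the 2HG producing partner of a matched IDH1 knockdown line; 0% = DMSO-treated cells and -100% = media-only wells without cells; nearly all actives have a fitted effect of over 55% in size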
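Compounds were tested in concentration-response format on HT-1080-NT cells for 48 hours at 37 degrees C. Cell viability came from CellTiter-Glo luminescence; curves were classified by r2, response magnitude and activity.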
TDP1 cell noCPT: qHTS for Inhibitors of human tyrosyl-DNA phosphodiesterase 1 (TDP1): qHTS in cells in absence of CPT; DT40 Tdp1-/- hTDP1 cells, no CPT, ATP luminescence, 48 h; Potency, µM (highest dose often 46.2 µM), without a hit: at the top dose activity change, negative = growth inhibition, hits mostly inhibitors; actives 15% (n = 420,000); AID 686978, 2013; note: nearly all actives have a fitted effect of over 55% in size
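Readout: luminescence from CellTiter-Glo after 30 min in the dark at RT. Cells: DT40 Tdp1-/- with stable hTDP1, 400/well. Exposure: compounds alone, ≥48 hr, 37 °C.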
KB-V1 cytotox: kills drug-selected multidrug resistant KB-V1 cells; KB-V1 MDR cells viability, CellTiter-Glo, 72 h; Potency, µM (series often up to 46.1 µM), actives largely listed as cytotoxic; actives 3.4% (n = 400,000); AID 1347076; note: nearly all actives have a fitted effect of over 60% in size
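Potencies derive from concentration-effect curves fitted to normalized luminescence (CellTiter-Glo) of KB-V1 cells treated for 72 h at 37 degrees C in phenol-red-free DMEM containing 10% FBS.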
HT1080 IDH1KD tx: HT-1080 IDH1 knockdown cell toxicity (counter line). HT-1080 IDH1 knockdown viability, ATP luminescence, 48 h. actives 2% (n = 360,000). Potency, µM (top dose mostly 46.1 µM), inactives show at the highest dose activity, negative = toxicity, usual class: cytotoxic;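 note: 0% = DMSO wells and -100% = cell-free medium wells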
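Using the IDH1-knockdown HT-1080 line run in the same batch and compound series as the NT line, viability after 48 h at 37 °C was determined by CellTiter-Glo luminescence and expressed as % activity.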
TDP1 cell CPT: DT40-hTDP1 cell growth loss with CPT; chicken DT40 Tdp1-/-;hTDP1 cells + 20 nM CPT, ATP luminescence, 48 h; Potency, µM (highest dose often 46.2 µM), for inactives: at the top dose activity change, negative = growth inhibition, hits mostly inhibitors; actives 12% (n = 420,000); AID 686979; note: nearly all actives have a fitted effect of over 55% in size
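Cell growth measured by CellTiter-Glo luminescence after a minimum 48 h, 37 C compound exposure with 20 nM CPT in Tdp1-knockout DT40 cells stably expressing hTDP1, seeded 400/well; qHTS titration format.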
* = called active by the depositor; i = inactive; ? = inconclusive; · = not tested or not shown. Calls come from the whole dose curve; as a rule, active = well fitted curve in the direction sought with a large enough effect; inconclusive = small, poorly fitted or top-dose-only effect, or another doubt; inactive = no such curve, though single readings can be large; an effect the other way counts as inactive or inconclusive. Unless noted, % is set by controls: 0 for no effect and ±100 for the full control effect; potency is the fitted concentration of half-maximal effect.

SMILES | KB-3-1 tox | HT1080NT lethal | TDP1 cell noCPT | KB-V1 cytotox | HT1080 IDH1KD tx | TDP1 cell CPT
CCCNC(=O)OCc1cccnc1Sc1ccc(C)cc1 | i | 0.1% | 14.6µM* | ? | -12.3% | ?
Nc1c(C(=O)Nc2ccc(Cl)cc2)sc2nc(N3CCOCC3)c3c(c12)CCCC3 | i | 0.8% | 14.6µM* | i | -3.4% | ?
COc1cccc(NC(=O)CN(C)CC(=O)Nc2ccc(C)c([N+](=O)[O-])c2)c1 | i | -17.3% | 10.3µM* | ? | -14.9% | ?
COc1ccc(-c2cc(=O)n(-c3ccc([N+](=O)[O-])cc3)[nH]2)cc1 | ? | ? | 16.4µM* | i | ? | ?
CCC1(CC)C(=O)NC(=O)NC1=S | i | 0.7% | -10.9% | ? | 9.5% | -0.7%
CCOC(=O)C1CCN(S(=O)(=O)c2ccc(N3CCCCS3(=O)=O)cc2)CC1 | i | · | -29.2% | i | · | -5.5%
COc1ccc2oc(=O)c(-c3cn4c(n3)sc3cc(F)ccc34)cc2c1 | · | · | 5.4% | · | · | -11.3%
O=C(/C=C/c1cccc2ccccc12)N1CCOCC1 | i | -12.0% | -7.7% | i | 1.6% | -0.2%
CCCCNC(=O)C1(C)CCCCN1C(=O)c1cc(-c2ccccc2)cs1 (stereo not given) | i | -38.8% | 8.2µM* | ? | ? | 13µM*
CCn1cc(C(=O)O)c(=O)c2cc(F)c(N/N=C/c3ccccc3)cc21 | ? | -4.2% | 13µM* | 7.31µM* | -17.8% | ?
COc1ccc(C(NC(=O)C2CCN(CCCc3ccccc3)CC2)c2ccccn2)cc1 (stereo not given) | i | -2.5% | -4.8% | i | -1.9% | 1.3%
CC1(c2ccc(OC(F)F)cc2)NC(=O)N(CC(=O)c2ccc3c(c2)OCO3)C1=O (stereo not given) | i | -24.3% | -20.7% | i | -13.4% | -19.5%
Cc1cccc(N2CCN(C(=O)c3ccc(Cl)c(S(=O)(=O)NCc4ccco4)c3)CC2)c1C | 13µM* | ? | ? | 13µM* | 16.4µM* | ?
O=C(C1CC(c2ccc(F)cc2)=NO1)N1CCCc2ccccc21 (stereo not given) | i | -0.2% | -28.3% | i | -10.5% | -20.4%
Fc1ccc(-[n+]2nc(Nc3ccccc3)sc2-c2ccc(OCc3ccccc3)cc2)cc1 | ? | -10.3% | 23.1µM* | i | -13.1% | 16.4µM*
COc1ccc2c(c1)OC[C@H]1[C@H]2N2C(=O)c3ccc(C)cc3NC(=O)[C@@]2(C)[C@H]1c1ccccc1 | i | -24.7% | ? | i | ? | 23.1µM*
OC(Cc1cccnc1)c1ccccc1 (stereo not given) | i | 11.7% | 1.6% | i | 27.0% | -2.0%
COc1cccc(N2C(=O)C(CC(=O)Nc3ccc(F)cc3)N(CCC3=CCCCC3)C2=O)c1 (stereo not given) | i | · | 16.4µM* | ? | · | ?
Cc1cccc(N(CC(=O)NCCSCc2ccc(Cl)cc2)S(C)(=O)=O)c1C | i | · | 25.9µM* | i | · | 18.4µM*
CCc1nc2c(c(=O)c3ccccc3n2C)c(=O)n1C1CCCCCC1 | i | -17.8% | 16.4µM* | i | -21.6% | ?
Cc1ccc(OCc2cc(C(=O)N3CCCCCCC3)no2)cc1C | i | 5.0% | 5.2% | i | 1.1% | -17.9%
CCOc1ccc(N(Cc2cc3cc(C)ccc3[nH]c2=O)C(=O)COC)cc1 | i | ? | -8.3% | ? | 9.4% | ?
O=[N+]([O-])/C=C/c1cc2ccccc2[nH]1 | i | -8.7% | 18.4µM* | i | -3.2% | 20.6µM*

High-throughput results from PubChem BioAssay.
